From PubChem
In the library only some 6.5% were active in any assay of this set; here they are far more common.
LASV entry inh – blocks Lassa virus binding to or entry into cells. Lassa virus pseudotype entry inhibition, cell reporter. Potency, µM (doses to about 37.9 µM), without a hit: at the highest dose activity change, negative = inhibition, usual class: inhibitors. hit rate 1.2% among 300,000. AID 540256; calls by dose curve; tested in HEK293 cells; note: potency is the fitted concentration of half-maximal effect; nearly all actives have a fitted effect of over 50% in size
VACV Venus inh – vaccinia inhibition (Venus reporter); Vaccinia virus Venus reporter expression, fluorescence; Potency, µM (doses to about 36.5 µM), inactives show top-dose activity change, negative = inhibition, hits mostly inhibitors; hit rate 0.46% among 330,000; calls by dose curve; tested in A549 cells; note: potency is the fitted concentration of half-maximal effect; nearly all actives have a fitted effect of over 30% in size
MARV entry inh – Marburg virus entry inhibition; Potency, µM (top dose mostly 37.8 µM), without a hit: at the top dose activity change, negative = inhibition, actives largely listed as inhibitors; hit rate 1.8% among 300,000; Marburg virus pseudotyped entry inhibition, cell reporter; AID 540276; calls by dose curve; tested in HEK293 cells; note: potency is the fitted concentration of half-maximal effect
HCMV antiviral – inhibitors of human cytomegalovirus | HFF cells, HCMV-luciferase reporter, 72 h; stronger effect = lower value | activity change, negative = inhibition, % at 57.5 µM | hit rate 4.5% among 410,000 | AID 1259415; in the data active = activity change below about -60%; inconclusive = no clear call, values can overlap the other calls; inactive = above about -39%
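Screen run at 2 compound doses on HFFs infected with reporter HCMV, MOI 1 PFU/cell. Luciferase activity from cell lysates at 72 h post infection gave inhibition relative to buffer-only and Salinomycin wells.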
FMDV antiviral – foot and mouth disease virus antiviral activity | FMDV antiviral cell-based qHTS | Potency, µM (series often up to 57.9 µM), for inactives: top-dose activity change, negative = inhibition, usual class: inhibitors | hit rate 1.2% among 410,000 | AID 1159524; calls by dose curve; tested in HEK293T cells; note: read-out not given here; potency is the fitted concentration of half-maximal effect; nearly all actives have a fitted effect of over 45% in size
VACV mCherry inh – inhibitors of vaccinia virus infection (mCherry reporter signal); Vaccinia virus mCherry reporter infection, fluorescence; Potency, µM (series often up to 36.5 µM), without a hit: top-dose activity change, negative = inhibition, hits mostly inhibitors; hit rate 0.63% among 310,000; AID 720579; calls by dose curve; tested in A549 cells; note: potency is the fitted concentration of half-maximal effect; nearly all actives have a fitted effect of over 35% in size
* = called active by the depositor; i = inactive; ? = inconclusive; nt = not tested or not shown; [ ] = dose if it differs, or a comment. % is set by controls: 0 for no effect and ±100 for the full control effect.

SMILES | LASV entry inh | VACV Venus inh | MARV entry inh | HCMV antiviral | FMDV antiviral | VACV mCherry inh
CCOC(=O)c1ccc2c(c1)n(CC)c(/C=C/N(C)c1ccccc1)[n+]2CC | ? | -15.1% | ? | -99.9* | ? | -12.5%
Cc1oc(-c2ccc3c(c2)OCCO3)cc1C(=O)NC(Cc1ccccc1)C(=O)O (stereo unspecified) | 4.0% | 11.6% | -12.3%[46.1 µM] | -16.5 | 40.1% | 3.4%
Cc1csc2nc(-c3cccc(NC(=O)c4cccc(F)c4)c3)cn12 | -12.1%[46.1 µM] | -16.0% | nt | -25.7 | -21.4% | ?
Cc1oc2c(c(=O)c1C)C(=O)CC(c1ccccc1)C2 (stereo unspecified) | ? | -13.1% | -20.3% | 0.8 | -28.1% | nt
O=C1N=C(N2CCOCC2)S/C1=C\c1ccccc1OS(=O)(=O)c1ccccc1 | nt | nt | nt | ? | -1.0% | nt
Cn1cc(S(=O)(=O)N2CCOCC2)cc1C(=O)Nc1ccc(Cl)c(C(F)(F)F)c1 | ? | -14.0% | nt | -15.7 | -29.9% | -14.3%
CCOc1ccc(NC(=O)c2c(NC(=O)c3ccccc3Br)sc3c2CCC(C)C3)cc1 (stereo unspecified) | 5.6%[46.1 µM] | -10.0% | nt | -36.1 | -2.3% | -11.8%
O=C(Nc1ccc(N2CCN(Cc3ccccc3Cl)CC2)cc1)c1cccnc1 | -3.3% | -11.4% | ? | -63.9* | ? | -22.3%
CCC(Oc1ccccc1F)C(=O)Nc1c(C(=O)c2ccccc2)oc2ccccc12 (stereo unspecified) | 7.4%[46.1 µM] | -4.3% | ? | ? | -22.7% | -2.9%
Cc1nc2ccccn2c1C(=O)NCc1ccc2c(c1)OCO2 | 3.2% | -19.1% | -9.7% | -61.3* | nt | -2.8%
CC1CCc2nc(NC(=O)c3ccco3)sc2C1 (stereo unspecified) | 0.282µM* | ? | 1.26µM* | -78.1* | -89.6% | -11.3%
CCc1ccc(-c2nc(CN3CCCC(C(=O)N4CCN(c5cc(Cl)ccc5C)CC4)C3)c(C)o2)cc1 (stereo unspecified) | ? | ? | ? | -86.0* | ? | ?
CCCCCCCC/C=C\CCCCCCCC(=O)NCCc1ccc(O)c(O)c1 | 9.2µM* | -25.6% | 4.47µM* | -17.3 | ? | -17.1%
CN1CCc2c(n(C[C@H](O)CN3C(=O)c4ccccc4S3(=O)=O)c3ccccc23)C1=O | nt | nt | -19.7% | nt | nt | nt
CCOc1ccc(NC(=S)NC(=O)/C=C/c2ccc(OC)c(OC)c2)c([N+](=O)[O-])c1 | ? | -16.1% | 14.6µM* | ? | -17.8% | i
CCOC(=O)c1ccc(-n2c(C)nc3c(cnn3-c3ccc(Cl)cc3)c2=O)cc1 | -3.3%[46.1 µM] | 16.1% | 2.5%[46.1 µM] | 8.8 | ? | 22.2%
N#Cc1ccc(CN2CCN(C(=O)c3ccc(S(=O)(=O)N4CCCCCC4)cc3)CC2)cc1 | nt | nt | nt | -78.1* | 14.1µM* | nt
O=[N+]([O-])c1ccc(SCc2ccncc2)nc1 | nt | -16.4% | nt | -83.7* | 8.2% | -20.5%
COc1ccc(NC(=O)c2sc3nc4c(cc3c2N)CN(Cc2ccccc2)CC4)cc1 | 4.9%[46.1 µM] | -3.3% | ? | 2.6 | -6.8% | -6.8%
Cc1ccc(NC(=O)c2cc(S(=O)(=O)N3CCCCC3)cs2)cc1 | 20.6µM* | ? | -28.7% | -81.2* | nt | -28.4%
Cc1ccc(CSCC(=O)Nc2ccccc2C(=O)O)cc1 | nt | nt | nt | -79.4* | 48.2% | nt
Nc1c(C(=O)NCCN2CCOCC2)c2nc3ccccc3nc2n1-c1ccccc1 | ? | 0.1% | -29.6% | -68.5* | -23.5% | -13.1%
Oc1ccc(C[C@@H]2CNCCN2CC2CCCCC2)cc1 | nt | -18.9% | nt | ? | -12.2% | -19.5%
COc1cc(C(=O)Oc2ccccc2/C=N/NC(=O)c2ccc(Cl)cc2Cl)cc(OC)c1OC | ? | ? | ? | -99.7* | 14.7% | nt
COc1ccc([C@@H]2[C@H](C(=O)N3CCCC3)CC(=O)N2C(=O)c2ccccc2)cc1 | nt | nt | nt | -3.6 | nt | nt
SMILES | LASV entry inh | VACV Venus inh | MARV entry inh | HCMV antiviral | FMDV antiviral | VACV mCherry inh
O=[N+]([O-])/C(C(=C(Cl)Cl)N1CCN(Cc2ccccc2)CC1)=C1\NCCN1Cc1ccc(Cl)nc1 | -11.3% | ? | ? | -14.3 | 12.2% | 10µM*
COc1cc(OC)cc(-c2cc3nc(C)c(CCC(=O)Nc4ccc(C(C)=O)cc4)c(C)n3n2)c1 | ? | -14.0% | ? | ? | ? | -10.9%
CC(=NN=C(C)c1ccc(O)cc1)c1ccc(O)cc1 | -23.7%[46.1 µM] | -7.4% | -0.6%[46.1 µM] | 9.3 | 7.0% | -30.0%
O=C(Nc1ccccc1)c1ccc(-n2nncc2-c2ccccc2)cc1 | nt | -14.0% | nt | nt | nt | 3.9%
Cc1ccc(-c2cn3c(n2)sc2cc(C(=O)N4CCCCC4)ccc23)cc1 | 9.0%[46.1 µM] | -12.2% | nt | nt | ? | -11.5%
CCOc1ccc(-c2cccc(NC(=O)c3ccco3)c2)nn1 | -10.9% | -15.2% | -5.7% | 3.2 | 3.9% | -2.9%
CNc1nc(NCCOc2ccccc2Cl)c2sccc2n1 | nt | ? | nt | -7.8 | ? | i
CN(C(=O)c1ccc(NC(=O)Cc2cccc(NC(=O)C3CCCN(C(=O)CCc4ccccc4)C3)c2)cc1)C1CCCC1 (stereo unspecified) | nt | ? | nt | -4.8 | 0.0% | -28.3%
O=C(c1ccc2c(=O)n(CCc3ccccc3)c(=O)[nH]c2c1)N1CCN(C(=O)c2ccco2)CC1 | nt | -16.6% | nt | nt | nt | -0.1%
Cc1ccc(N(C(=O)c2sc(C)nc2C)C(C(=O)NCc2ccco2)c2ccccc2)cc1 (stereo unspecified) | 7.3µM* | -15.7% | ? | ? | nt | i
O=C(O)C1Cc2ccccc2N2CCCC12 (stereo unspecified) | 10.0%[46.1 µM] | -5.6% | -0.6%[46.1 µM] | -61.1* | -8.3% | 1.7%
COc1ccc(-n2c(-c3ccccc3Br)nc3ccccc3c2=O)cc1 | -20.4%[46.1 µM] | -7.9% | -3.4%[46.1 µM] | -62.8* | -5.4% | i
Cc1ccc(NC(=O)C(c2ccc(Cl)cc2Cl)N2CCCC2)cc1 (stereo unspecified) | -25.2% | -9.2% | -5.9% | -64.9* | -29.2% | i
CCNC(=O)C1(C)CCN(Cc2cccc3ccccc23)C1 (stereo unspecified) | nt | nt | nt | -6.3 | nt | nt
O=C(CSc1nnc2ccccn12)NCc1ccc2c(c1)OCO2 | nt | nt | nt | -78.5* | 13.4% | nt
O=C1c2cccnc2C(=O)N1c1nc(-c2ccccc2)cs1 | nt | -13.2% | nt | nt | nt | -24.2%
CC1CCc2nc(NC(=O)Cc3cccs3)sc2C1 (stereo unspecified) | -20.5% | -26.2% | 0.0% | 27.4 | 20.6% | nt
